Experimental data: PubChem BioAssay (Tox21)
Records with an inconclusive call do not appear. The source made the active and inactive calls. Unless noted, calls follow the shape of the dose curve; as a rule, active = well fitted curve in the direction sought with a large enough effect in the repeat runs; inconclusive = weak or mixed curves; inactive = no such curve, though single readings can be large; an effect the other way counts as inactive or inconclusive.

How the values were obtained:
[1] = molecular target: Luciferin 4-monooxygenase (Photinus pyralis) (UniProt P08659); experiment: qHTS assay to identify small molecule inhibitors of firefly luciferase (AID 1224835); also: series mostly up to about 120 µM; nearly all actives have a fitted effect of over 25% in size
Method in brief: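 Inhibition of purified Photinus luciferase is measured by luminescence. Substrate levels (D-luciferin, ATP) sit at their KM values. Each compound is tested in a concentration series.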

[2] = qHTS assay to identify small molecule agonists of the constitutive androstane receptor (CAR) signaling pathway - cell viability counter screen (AID 1224836); also: series mostly up to about 92 µM; nearly all actives have a fitted effect of over 45% in size
Method in brief: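 HepG2 cells stably carrying hCAR and a CYP2B6-2.2kb reporter were plated 4 h, then given compounds at 15 concentrations plus PK11195 (final 0.75 uM). After 23 h at 37 C, viability was read by CellTiter-Fluor fluorescence.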

[3] = qHTS assay to identify small molecule antagonists of the constitutive androstane receptor (CAR) signaling pathway - cell viability counter screen (AID 1224837); also: series mostly up to about 92 µM; nearly all actives have a fitted effect of over 45% in size
Method in brief: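 HepG2 cells stably expressing hCAR and a CYP2B6-2.2kb reporter were plated and pre-incubated 4 hr at 37 C/5% CO2, then given compounds at 15 concentrations plus 50 nM CITCO (final). After 23 hr, viability was read by CellTiter-Fluor fluorescence.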

[4] = molecular target: Nuclear receptor subfamily 1 group I member 3 (Homo sapiens) (UniProt Q14994); experiment: qHTS assay to identify small molecule antagonists of the constitutive androstane receptor (CAR) signaling pathway (AID 1224838); also: nearly all actives have a fitted effect of over 40% in size
Method in brief: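 HepG2 cells stably co-transfected with hCAR and a CYP2B6-2.2kb luciferase reporter were seeded 4 h before compound addition at 15 concentrations. Cells were stimulated with 50 nM CITCO (final) for 24 h at 37 C; luciferase luminescence was then read.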

[5] = molecular target: Nuclear receptor subfamily 1 group I member 3 (Homo sapiens) (UniProt Q14994); experiment: qHTS assay to identify small molecule agonists of the constitutive androstane receptor (CAR) signaling pathway (AID 1224839);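 also: HepG2 cells stably carrying human CAR and a CYP2B6 luciferase reporter; series mostly up to about 92 µM; nearly all actives have a fitted effect of over 15% in size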
Method in brief: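 HepG2 cells stably expressing hCAR and a CYP2B6-2.2kb luciferase reporter were treated with compounds at 15 concentrations plus 0.75 uM PK11195 (final) for 24 h at 37 C; luminescence was read after ONE-Glo addition.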

[6] = qHTS assay to identify small molecule antagonists of the estrogen related receptor signaling pathway with the pleiotropic PPARgamma coactivator (PGC) from Tox21 10K library - cell viability counter screen (AID 1224840; active = well fitted cell-killing curve with a large enough effect in the repeat runs, not every such curve was filed as active; also: nearly all actives have a fitted effect of over 40% in size)
Method in brief: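 PGC/ERR cells were seeded at 2,000 cells/well and left 6 hours at 37 C/5% CO2 before pin-tool addition of compounds in DMSO. After 17.5 hours at 37 C, CellTiter-Fluor was added and fluorescence read 30 minutes later.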

[7] = molecular target: Thyrotropin receptor (Homo sapiens) (UniProt P16473); experiment: qHTS assay to identify small molecule agonists of the thyroid stimulating hormone receptor (TSHR) signaling pathway (AID 1224843; calls by dose curve; also: nearly all actives have a fitted effect of over 45% in size)
Method in brief: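 HEK293 cells stably bearing the thyrotropin receptor were plated at 800 cells/well and challenged with compound (30 min, RT). Accumulated cAMP was quantified via cAMP-d2 competing for cryptate-tagged antibody.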

[8] = qHTS assay to identify small molecule agonists of the hypoxia (HIF-1) signaling pathway - cell viability counter screen (AID 1224844; calls by dose curve; also: nearly all actives have a fitted effect of over 50% in size)
Method in brief: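 HRE-bla ME-180 cells in medium with 0.5% dialyzed FBS were preincubated 5 hrs at 37C, exposed to compounds for 17 hrs, then viability was read as CellTiter-Glo luminescence after 30 min at room temperature, in the reporter wells.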

[9] = qHTS assay to identify small molecule antagonists of the estrogen related receptor signaling pathway with the pleiotropic PPARgamma coactivator (PGC) from Tox21 10K library (AID 1224841; call rule not given here; also: series mostly up to about 92 µM; actives are mostly falling curves and most rising ones were filed inactive; nearly all actives have a fitted effect of over 50% in size)
Method in brief: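 PGC/ERR reporter cells were seeded at 2,000 cells/well and held 6 hours at 37 C/5% CO2 before pin-tool addition of compounds in DMSO. After 18 hours at 37 C, One-Glo was added and luminescence read after 30 minutes at room temperature.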

[10] = qHTS assay to identify small molecule agonists of the estrogen related receptor signaling pathway with the pleiotropic PPARgamma coactivator (PGC) from Tox21 10K library (AID 1224842); also: nearly all actives have a fitted effect of over 15% in size
Method in brief: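 Luminescence from One-Glo (30 min, room temperature) measured after PGC/ERR cells had 18 h at 37 C with pinned compound (23 nL in DMSO). Cells had been seeded at 2,000 per well and pre-incubated 6 h.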

Measured: Potency

Sequence of Luciferin 4-monooxygenase (Photinus pyralis) (P08659 whole entry, looked up): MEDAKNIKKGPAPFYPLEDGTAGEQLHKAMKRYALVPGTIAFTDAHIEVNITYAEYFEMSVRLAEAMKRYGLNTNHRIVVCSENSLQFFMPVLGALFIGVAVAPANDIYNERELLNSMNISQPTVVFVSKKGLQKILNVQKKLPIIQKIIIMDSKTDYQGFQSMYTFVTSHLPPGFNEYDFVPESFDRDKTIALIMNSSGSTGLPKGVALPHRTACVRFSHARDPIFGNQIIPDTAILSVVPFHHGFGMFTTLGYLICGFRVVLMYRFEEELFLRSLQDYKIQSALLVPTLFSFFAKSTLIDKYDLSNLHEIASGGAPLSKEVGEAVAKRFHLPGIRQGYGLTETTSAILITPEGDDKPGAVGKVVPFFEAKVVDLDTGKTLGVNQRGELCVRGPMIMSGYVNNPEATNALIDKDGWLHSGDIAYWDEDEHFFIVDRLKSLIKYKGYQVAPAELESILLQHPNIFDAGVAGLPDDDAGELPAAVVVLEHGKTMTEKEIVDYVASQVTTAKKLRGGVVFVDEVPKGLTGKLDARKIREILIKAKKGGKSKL
Sequence of Thyrotropin receptor (Homo sapiens) (P16473 whole entry, looked up): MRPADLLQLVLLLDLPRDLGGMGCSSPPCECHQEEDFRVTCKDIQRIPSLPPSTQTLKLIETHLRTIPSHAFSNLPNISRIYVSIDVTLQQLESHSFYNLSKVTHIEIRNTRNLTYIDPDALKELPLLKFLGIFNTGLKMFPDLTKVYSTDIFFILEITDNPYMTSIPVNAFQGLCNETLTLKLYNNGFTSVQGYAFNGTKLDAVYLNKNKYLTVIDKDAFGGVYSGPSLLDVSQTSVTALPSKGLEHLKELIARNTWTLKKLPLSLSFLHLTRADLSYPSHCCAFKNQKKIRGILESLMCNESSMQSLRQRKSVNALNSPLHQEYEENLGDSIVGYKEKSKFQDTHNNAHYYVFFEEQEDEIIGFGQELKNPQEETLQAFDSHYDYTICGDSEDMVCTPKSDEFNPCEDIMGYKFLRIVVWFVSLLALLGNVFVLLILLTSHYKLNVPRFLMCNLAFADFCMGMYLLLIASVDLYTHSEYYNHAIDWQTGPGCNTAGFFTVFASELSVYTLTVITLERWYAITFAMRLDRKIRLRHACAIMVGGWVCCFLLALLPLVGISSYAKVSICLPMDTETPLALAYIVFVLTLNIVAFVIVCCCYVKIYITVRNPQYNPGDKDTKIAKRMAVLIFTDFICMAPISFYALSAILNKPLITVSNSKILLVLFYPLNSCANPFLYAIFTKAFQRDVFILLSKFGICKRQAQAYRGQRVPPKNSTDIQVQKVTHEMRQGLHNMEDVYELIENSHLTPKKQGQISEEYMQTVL
Sequence of Nuclear receptor subfamily 1 group I member 3 (Homo sapiens) (Q14994 whole entry, looked up): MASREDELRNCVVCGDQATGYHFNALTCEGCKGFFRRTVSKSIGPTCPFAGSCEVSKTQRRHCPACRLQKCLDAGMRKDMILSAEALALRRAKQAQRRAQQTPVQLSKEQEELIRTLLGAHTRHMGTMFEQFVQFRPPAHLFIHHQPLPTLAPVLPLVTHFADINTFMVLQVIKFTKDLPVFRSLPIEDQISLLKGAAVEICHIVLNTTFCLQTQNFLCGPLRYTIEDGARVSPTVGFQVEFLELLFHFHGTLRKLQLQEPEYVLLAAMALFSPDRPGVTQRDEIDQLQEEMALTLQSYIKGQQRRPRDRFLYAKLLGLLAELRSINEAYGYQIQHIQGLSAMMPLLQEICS

CCCCCNCCCCC
not listed: [9] | [10]
inactive: all other assays above

OCC(O)CS (stereo not given)
not listed: [9] | [10]
inactive: all other assays above

Cc1ccc(C(C)C)cc1
not listed: [9] | [10]
inactive: all other assays above

COc1c2ccoc2cc2oc(=O)ccc12
not listed: [5] | [9] | [10]
inactive: all other assays above

Nc1cccc(N)n1
not listed: [7] | [9] | [10]
inactive: all other assays above

Nc1cccc(C(F)(F)F)c1
not listed: [4] | [5]
inactive: all other assays above

CC/C(C)=N/O
not listed: [9] | [10]
inactive: all other assays above

CC(=O)c1nccs1
not listed: [9] | [10]
inactive: all other assays above

OCC(CO)(CO)CO
not listed: [9] | [10]
inactive: all other assays above

CCc1cccc(O)c1
not listed: [9] | [10]
inactive: all other assays above

CC(O)CNCC(C)O (stereo not given)
not listed: [9] | [10]
inactive: all other assays above

CCCOCC(C)O (stereo not given)
not listed: [4] | [5]
inactive: all other assays above

CC/C=C(\C(=O)N[C@@H]1C(=O)N2C(C(=O)OCOC(=O)C(C)(C)C)=C(COC(N)=O)CS[C@H]12)c1csc(N)n1
not listed: [9] | [10]
inactive: all other assays above

Cc1ccc([N+](=O)[O-])cc1N
not listed: [9] | [10]
inactive: all other assays above

CCc1cccc(CC)c1N
not listed: [9] | [10]
inactive: all other assays above

CC(C)(C)NC[C@H](O)COc1nsnc1N1CCOCC1
not listed: [7] | [9] | [10]
inactive: all other assays above

O=C1O[C@H]([C@H](O)CO)C(O)=C1O
not listed: [9] | [10]
inactive: all other assays above

N#CCC(=O)O
not listed: [5]
inactive: all other assays above

COc1c(Cl)ccc(Cl)c1C(=O)O
not listed: [9] | [10]
inactive: all other assays above

NC(=O)NC(N)=O
not listed: [9] | [10]
inactive: all other assays above

CCCCCCCC(=O)O
not listed: [7] | [9] | [10]
inactive: all other assays above

O=C1C(N(CO)C(=O)NCO)N(CO)C(=O)N1CO (stereo not given)
not listed: [9] | [10]
inactive: all other assays above

NC(N)=S
not listed: [9] | [10]
inactive: all other assays above

CC1(C)[C@@H](O[C@H]2O[C@H](C(=O)O)[C@@H](O)[C@H](O)[C@H]2O[C@@H]2O[C@H](C(=O)O)[C@@H](O)[C@H](O)[C@H]2O)CC[C@]2(C)[C@H]3C(=O)C=C4[C@@H]5C[C@@](C)(C(=O)O)CC[C@]5(C)CC[C@@]4(C)[C@]3(C)CC[C@@H]12
not listed: [5] | [9] | [10]
inactive: all other assays above

Oc1ccc(Cc2ccccc2O)cc1
not listed: [5] | [9] | [10]
inactive: all other assays above

Cc1ncc(CO)c(CO)c1O
inactive: [1] | [2] | [3] | [6] | [7] | [8]

O=C(c1ccccc1)c1ccc(O)c(O)c1O
inactive: [2] | [3] | [6] | [9] | [10] | [7]

O=C(O)C1=NN(c2ccc(S(=O)(=O)O)cc2)C(=O)C1
inactive: [1] | [2] | [3] | [6] | [7] | [8]

Clc1cccc(Cl)c1NC1=NCCN1
not listed: [1] | [9] | [10]
inactive: all other assays above
